# An excerpt weighted towards active compounds, which were near 7.4% of everything screened.
# NPC1 prom act: NPC1 promoter activation; Potency, µM (series often up to 9.22 µM), for the others: top-dose activation, most hits filed as activators; Huh7 NPC1 promoter luciferase reporter, 24 h; actives 2.4% (n = 320,000); further: % of control where 0% means no effect; nearly all actives have a fitted effect of over 60% in size
#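 Compounds in DMSO were transferred onto Huh7 NPC1-luciferase reporter cells pre-incubated 2 h; after 24 h at 37 °C, Amplite reagent was dispensed and luminescence recorded 10 min later.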
# SMN2 splice enh: increases expression of the SMN2 splice variant. HEK293 SMN2-luciferase splicing reporter, luminescence, 30-36 h. actives 2.8% (n = 210,000). Potency, µM (top dose mostly 46.1 µM), for inactives: at the top dose activity change, positive = activation, most hits filed as activators; further: % of control where 0% means no effect; nearly all actives have a fitted effect of over 55% in size
#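 HEK293 cells carry an SMN2 minigene-luciferase reporter in which exon 7 inclusion puts luciferase in frame. Cells were seeded at 2000 cells/well, attached for 10-12 hours, then exposed to compounds for 30-36 hours at 37C before ONE-Glo luminescence.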
# Rab9 promoter act: activates the Rab9 promoter | Potency, µM (series often up to 9.22 µM), for inactives: at the top dose activation, negative = inhibition, most hits filed as activators | actives 2.8% (n = 320,000) | AID 485297 | Huh7 Rab9 promoter-luciferase reporter, luminescence, 24 h; further: % of control where 0% means no effect; nearly all actives have a fitted effect of over 60% in size
#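 Luciferase signal after 10 min detection reagent at ambient indicates Rab9 promoter upregulation; stably transfected Huh7 cells were treated 24 h with compound in DMSO at 37 °C, 5% CO2.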
# ELG1 genotoxic: genotoxicity induction in ELG1-luciferase HEK293T cells; Potency, µM (titrated, usually from 46 µM), inactives show top-dose activity change, positive = activation, actives largely listed as activators; actives 1.3% (n = 330,000); AID 504466; HEK293T ELG1-luciferase reporter, luminescence, 16 h; further: % of control where 0% means no effect; nearly all actives have a fitted effect of over 60% in size
#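 Screening used a luciferase reporter fused to human ELG1 in HEK293T cells. Luminescence was read on a CCD plate imager after 16 hr exposure and 30 min ONE-Glo incubation.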
# FLuc modulator: firefly luciferase modulation, counter-screen for miR-21 project; purified FLuc, Km substrates, luminescence inhibition; Potency, µM (top dose mostly 57.5 µM), for the others: at the top dose activity change, negative = inhibition, actives largely listed as inhibitors; actives 6.9% (n = 360,000); AID 588342;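 further: plate controls were vehicle for no effect and reference inhibitor for full effect; nearly all actives have a fitted effect of over 55% in size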
# Target sequence (P08659 whole entry, looked up): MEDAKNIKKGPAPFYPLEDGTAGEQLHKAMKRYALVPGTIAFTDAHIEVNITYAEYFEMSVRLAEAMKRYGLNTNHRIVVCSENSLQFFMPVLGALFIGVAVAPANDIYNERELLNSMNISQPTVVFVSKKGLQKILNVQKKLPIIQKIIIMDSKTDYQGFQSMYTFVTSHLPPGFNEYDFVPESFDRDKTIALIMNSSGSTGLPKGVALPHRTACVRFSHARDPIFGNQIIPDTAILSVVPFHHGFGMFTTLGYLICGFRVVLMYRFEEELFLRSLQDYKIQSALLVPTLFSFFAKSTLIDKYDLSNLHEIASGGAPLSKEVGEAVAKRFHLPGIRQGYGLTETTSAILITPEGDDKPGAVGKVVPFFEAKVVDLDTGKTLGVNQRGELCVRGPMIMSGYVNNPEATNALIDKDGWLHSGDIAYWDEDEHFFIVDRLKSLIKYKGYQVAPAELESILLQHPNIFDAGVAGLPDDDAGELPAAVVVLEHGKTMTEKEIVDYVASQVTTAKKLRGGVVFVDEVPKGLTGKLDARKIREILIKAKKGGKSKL
#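 Purified P. pyralis luciferase (10nM final) with 10uM D-luciferin and 10uM ATP (Km levels) in 50mM Tris acetate pH 7.5, 10mM Mg acetate, 0.01% Tween-20, 0.05% BSA; qHTS 6-point titration, ~60 µM downward; luminescence read.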
# Numbers without * were called inactive; ? = inconclusive; nt = no result given; [ ] = dose if it differs, or a comment. The call rests on the fitted dose curve; in most records, active means well fitted curve in the direction sought with a large enough effect; inconclusive means small, poorly fitted or top-dose-only effect, or another doubt; inactive means no such curve, though single readings can be large; an effect the other way counts as inactive or inconclusive. Potency means the concentration at half of the fitted maximal effect.
SMILES,NPC1 prom act,SMN2 splice enh,Rab9 promoter act,ELG1 genotoxic,FLuc modulator
COc1ccc(CCC(=O)NCCc2csc(-c3cccc(F)c3)n2)cc1,nt,nt,nt,nt,-17.0%
Cc1cnn(-c2cc(N/N=C/c3ccccc3F)ncn2)c1,22.7%,-5.9%,20.5%,?,-8.3%
COCC(C)n1c(C)cc(C(=O)CSc2ncccn2)c1C (configuration not stated),3.16µM*,11.2µM*,3.98µM*,?,15.1µM*
COc1ccc2c(c1OC)C(=O)N(c1cccc(C(F)(F)F)c1)C2,?,12.6µM*,4.47µM*,?,5.36µM*
Cc1cc(C)nc(Nc2nc(=O)c3ccccc3s2)n1,?,?,?,18.4µM*,16.9µM*
COC(=O)Cn1nnc(-c2cccc(OC)c2)n1,-6.1%,-10.9%,-4.1%,-0.1%,26.9µM*
Cn1cnc(S(=O)(=O)N2CCC(C(=O)NCc3ccccc3Cl)CC2)c1,nt,nt,nt,nt,-1.2%
Cc1ccc(SCCN2CCC(C(C)(C)C)CCC2=O)cc1 (configuration not stated),20.2%,nt,21.5%,10.6%,?
COC(=O)c1ccc(CN2CCN(CC=C(C)C)C(CCO)C2)cc1 (configuration not stated),-1.4%,nt,-2.4%,1.6%,16.9µM*
CCOC(=O)C1CCN(C(=O)c2ccc3c(c2)NC(=O)/C(=C\c2ccc(C)cc2)S3)CC1,-4.6%,nt,0.8%,-0.1%,23.9µM*
COc1ccc(CC(=O)Nc2nc3ccccc3[nH]2)cc1,29.9%,nt,22.7%,-1.1%,-1.8%
O=C(CN1C(=O)c2ccccc2S1(=O)=O)N1CCOCC1,8.8%,?,3.0%,10.9%,-1.5%
c1ccc2nc(CC[C@@H]3CCCCN3)ccc2c1,nt,18.8%[9.22 µM],nt,nt,nt
O=C(NCC1CC1)c1ccc2c3n(nc2c1)-c1ccccc1CO3,0.355µM*,nt,?,?,0.477µM*
COc1ccc(C)cc1NC(=O)c1nn(-c2ccccc2)cc1OC,-13.4%,nt,-5.5%,-16.5%,?
Cc1ccc(C(=O)CSc2nnc(COc3cccc(C)c3)o2)cc1,-3.9%,?,3.1%,0.2%,-12.6%
Cc1oc(/N=C/c2cccc3ccccc23)c(C#N)c1C,0.2%,-0.4%,0.9%,-1.6%,-7.9%
CC(C)(C)NC(=O)c1ccc2nccnc2c1,0.9%,-5.2%,0.9%,0.0%,4.1%
CCCCn1c(=S)[nH]c2cc(S(=O)(=O)N3CCOCC3)ccc21,nt,nt,nt,0.3%,nt
COc1ccc2c(c1)-c1nc(NC(=O)c3cccc(Br)c3)sc1CC2,nt,-26.3%,nt,nt,-13.2%
COn1c(-c2ccc(Cl)cc2)nc2ccc(Cl)cc21,29.8%,12.6%,?,9.7%,9.53µM*
CCOC(=O)Cc1csc(NC(=O)c2cc3c(s2)CCCC3)n1,1.41µM*,-1.5%,0.562µM*,?,1.35µM*
Cc1ccccc1CNC(=O)Cn1ccc2cc(S(=O)(=O)N3CCCCC3)ccc21,nt,nt,nt,nt,-6.8%
CCOC(=O)N1CCN(C(=O)CSCc2ccccc2)CC1,?,11.2µM*,?,17.5%,?
CCCSc1ccc2nc(-c3ccccc3)cn2c1,0.708µM*,nt,0.447µM*,?,0.0849µM*
SMILES,NPC1 prom act,SMN2 splice enh,Rab9 promoter act,ELG1 genotoxic,FLuc modulator
N[C@@H](Cc1ccc(O)cc1)C(=O)Nc1ccc2ccccc2c1,27.0%,nt,16.5%,6.5%,?
O=C(CSc1ccc(-c2nc3ccccc3[nH]2)cn1)Nc1ccc2c(c1)OCCO2,27.5%,16.8%,?,10.1%,?
COc1ccc(OC)c(-c2csc(NC(=O)c3ccc4c(c3)OCO4)n2)c1,17.3%,?,3.7%,-2.9%,4.78µM*
CCC(=O)N1CCc2cc(S(=O)(=O)NCCC(=O)Nc3ccc(C)cc3)ccc21,nt,10.5%,nt,nt,-8.4%
COCC(C)n1c(COc2ccccc2F)nnc1SCC(=O)Nc1oc(C)c2c(C)n[nH]c(=O)c12 (configuration not stated),-0.5%,nt,-4.7%,6.4%,8.1%
COc1ccccc1-c1ccc(SCc2ccc(F)cc2)nn1,16.0%,10.9%,24.1%,4.8%,23.9µM*
CCCNC(=S)NNC(=O)c1cc(C2CC2)nc2ccccc12,-3.0%,nt,5.1%,-0.1%,21.3µM*
COc1cccc(C(=O)Nc2ccc(NC(=O)c3ccc(C(C)(C)C)cc3)cc2)c1,nt,-13.9%,nt,nt,1.3%
